“And” between values parts separate entries of the source, which are not always exact repeats. Identical values can stand only once. Results filed as inconclusive are left out. A structure can be active in one record and inactive in another. The source made the active and inactive calls. Rule for the calls, unless noted: active = hit-call score of the fitted dose curve at least 0.9, where 1 is the maximum; inactive = score below 0.9.
What was measured:
[1] = target: Myc proto-oncogene protein (Homo sapiens) (UniProt P01106); experiment: ATG_Myc_CIS: Attagene CIS-FACTORIAL HepG2 Assay for human Myelocytomatosis (Myc) Proto-Oncogene Transcription Factor (AID 2282990); settings: HepG2, Attagene cis-reporter transcription factor activity; actives raise or lower the signal
Outline: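 HepG2, transient MRTU transfection (cis promoters, endogenous TFs); 24 h dosing; TriZol RNA → oligo(dT) RT → PCR → 6-FAM primer extension → HpaI cut → CE. Bidirectional fit vs DMSO.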

[2] = ATG_NRF2_ARE_CIS: Attagene CIS-FACTORIAL HepG2 Assay for human Nuclear Factor Erythroid 2 Related Factor 2 (NFR2) response to Antioxidant Response Elements (ARE) (AID 2282992); settings: HepG2 Attagene ARE/NRF2 reporter, transcription factor activity; actives raise or lower the signal;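 for AC50: reporter mRNA level measured by RT-PCR and capillary electrophoresis fluorescence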
Outline: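 Endogenous transcription factor activity in human liver HepG2 cells is tracked via a cis-element-driven reporter within a multiplexed set. mRNA induction is read by RT-PCR and capillary electrophoresis after 24 h, with DMSO as baseline.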

[3] = ATG_Oct_MLP_CIS: Attagene CIS-FACTORIAL HepG2 Assay for human Octamer-Binding Transcription Factor (Oct) (AID 2282993); settings: HepG2 Attagene cis-factorial Oct reporter, mRNA; actives raise or lower the signal
Outline: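 Read-out: reporter mRNA via RT-PCR plus capillary electrophoresis of 6-FAM-labelled fragments. Transiently transfected HepG2, 24 h exposure, endogenous TF activity on cis elements. Gain or loss of signal fitted relative to DMSO.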

[4] = BSK_3C_TissueFactor: BioMAP Diversity Plus: 3C Assay for Tissue Factor Biomarker Activity (AID 2282997); settings: BioMAP 3C HUVEC, tissue factor biomarker readout; actives raise or lower the signal
Outline: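 HUVEC, 3C system, 24 h post-dose; Tissue Factor by ELISA; bidirectional fit vs DMSO baseline.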

[5] = BSK_3C_uPAR: BioMAP Diversity Plus: 3C Assay for Urokinase-type plasminogen activator receptor (uPAR) Biomarker Activity (AID 2282998); settings: BioMAP 3C HUVEC, uPAR biomarker ELISA; actives raise or lower the signal
Outline: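 HUVEC primary cells; 24 h post-dose; uPAR by ELISA; gain or loss of signal fitted bidirectionally vs DMSO baseline.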

[6] = BSK_3C_VCAM1: BioMAP Diversity Plus: 3C Assay for Vascular cell adhesion molecule 1 (VCAM1) Biomarker Activity (AID 2282999); settings: BioMAP 3C HUVEC, VCAM1 ELISA, cytokine-stimulated; actives raise or lower the signal
Outline: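 Activity fitted in both directions relative to DMSO, with ELISA measurement of the surface marker on primary HUVEC (3C) at 24 h post-treatment; parallel SRB staining (0.1% SRB, TCA-fixed, 560 nm) flagged overt cytotoxicity.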

[7] = BSK_4H_Eotaxin3: BioMAP Diversity Plus: 4H Assay for Eotaxin 3 Biomarker Activity (AID 2283000); settings: primary human endothelial cells (HUVEC); actives raise or lower the signal;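 note: CCL26 protein level quantified by ELISA in parallel with SRB cytotoxicity check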
Outline: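 Readout is Eotaxin-3 (CCL26) level by ELISA in primary human umbilical vein endothelial cells harvested 24 h after chemical exposure; activity fitted in both directions against DMSO control.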

[8] = target: human Peroxisome Proliferator-activated Receptor alpha (PPARa), PPARA (gene 5465) (UniProt Q07869); experiment: ATG_PPARa_TRANS: Attagene TRANS-FACTORIAL HepG2 Assay for human Peroxisome Proliferator-activated Receptor alpha (PPARa) (AID 2283001; active = hit-call score of the fitted dose curve at least 0.9, where 1 is the maximum;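 for AC50: potency for gain of reporter signal over DMSO so agonist or activator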)
Outline: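 Transfected HepG2 cells treated with test chemical for 24 h. RNA isolated, reverse-transcribed with oligo(dT), PCR-amplified, FAM-labelled and HpaI-digested. Fragments sized by capillary electrophoresis; gain-of-signal fit relative to DMSO.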

[9] = read-out: Intercellular Adhesion Molecule 1 (ICAM1), ICAM1 (gene 3383); experiment: BSK_3C_ICAM1: BioMAP Diversity Plus: 3C Assay for Intercellular Adhesion Molecule 1 (ICAM1) Biomarker Activity (AID 2283003); settings: primary human endothelial cells (HUVEC); actives raise or lower the signal
Outline: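 ELISA read-out of ICAM-1; HUVEC (primary human), 3C system, 24 h post-dosing; bidirectional fit vs DMSO baseline.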

[10] = BSK_3C_Proliferation: Cell Proliferation Assessment in the BioMAP Diversity Plus: 3C Assay (AID 2283006); settings: primary human endothelial cells (HUVEC);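 for AC50: potency may reflect either rise or fall in cell number versus DMSO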
Outline: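 HUVEC, sub-confluent; 48 h chemical exposure; 10% TCA fix, 0.1% SRB stain, A560 total protein. Gain or loss of signal fitted both directions vs DMSO control.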

[11] = target: Peroxisome proliferator-activated receptor gamma (Homo sapiens) (UniProt P37231); experiment: ATG_PPARg_TRANS: Attagene TRANS-FACTORIAL HepG2 Assay for human Peroxisome Proliferator-activated Receptor-gamma (PPARg) (AID 2283007; active = hit-call score of the fitted dose curve at least 0.9, where 1 is the maximum)
Outline: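 Twenty-four hours after chemical dosing of transiently transfected HepG2 cells, isolated RNA was converted to cDNA, reporter sequences amplified and 6-FAM-labelled, then HpaI-digested and analysed by capillary electrophoresis. Signal increase against DMSO was fitted.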

[12] = target: Nuclear receptor subfamily 1 group I member 2 (Homo sapiens) (UniProt O75469); experiment: ATG_PXR_TRANS: Attagene TRANS-FACTORIAL HepG2 Assay for human Pregnane X Receptor (PXR) (AID 2283008; active = hit-call score of the fitted dose curve at least 0.9, where 1 is the maximum)
Outline: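 HepG2 transfected (FuGene 6) with GAL4-UAS reporter units + PXR-Gal4 chimera; dosed 24 h. Total RNA → oligo(dT) RT → PCR → 6-FAM primer extension → HpaI cut → CE. Gain-of-signal vs DMSO.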

[13] = target: human RAR-related Orphan Receptor beta (RORb), RORB (gene 6096) (UniProt Q92753); experiment: ATG_RORb_TRANS: Attagene TRANS-FACTORIAL HepG2 Assay for human RAR-related Orphan Receptor beta (RORb) (AID 2283010; active = hit-call score of the fitted dose curve at least 0.9, where 1 is the maximum)
Outline: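 HepG2, transient MRTU transfection (GAL4-UAS reporters, exogenous NR-Gal4 chimeras); 24 h compound exposure; total RNA → RT-PCR → 6-FAM primer extension → HpaI digest → CE fluorescence. Positive direction vs DMSO baseline.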

[14] = target: human RAR-related Orphan Receptor gamma (RORg), RORC (gene 6097) (UniProt P51449); experiment: ATG_RORg_TRANS: Attagene TRANS-FACTORIAL HepG2 Assay for human RAR-related Orphan Receptor gamma (RORg) (AID 2283011; active = hit-call score of the fitted dose curve at least 0.9, where 1 is the maximum)
Outline: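 Transient MRTU transfection of HepG2 (TRANS format, exogenous NR-Gal4 chimera). 24 h dosing. Total RNA → oligo(dT) RT → PCR → 6-FAM labelling → HpaI cut → CE. Gain vs DMSO.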

[15] = target: human Retinoic Acid Receptor beta (RARb), RARB (gene 5915) (UniProt P10826); experiment: ATG_RARb_TRANS: Attagene TRANS-FACTORIAL HepG2 Assay for human Retinoic Acid Receptor beta (AID 2283004; active = hit-call score of the fitted dose curve at least 0.9, where 1 is the maximum)
Outline: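 Readout is reporter mRNA induction: RNA reverse-transcribed, PCR-amplified, FAM-labelled, HpaI-cut and resolved by capillary electrophoresis. Transiently transfected HepG2 cells carrying exogenous NR–Gal4 chimeras were dosed for 24 h; activity fitted upward relative to DMSO.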

[16] = target: Retinoic acid receptor alpha (Homo sapiens) (UniProt P10276); experiment: ATG_RARa_TRANS: Attagene TRANS-FACTORIAL HepG2 Assay for human Retinoic Acid Receptor alpha (RARa) (AID 2283005; active = hit-call score of the fitted dose curve at least 0.9, where 1 is the maximum)
Outline: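 Reporter transcripts, measured by RT-PCR with fluorescent labeling and capillary electrophoresis after 24 h dosing, reflect activity of an exogenous human RARa–GAL4 fusion in transiently transfected HepG2. Fitted for increase relative to DMSO.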

[17] = target: Cellular tumor antigen p53 (Homo sapiens) (UniProt P04637); experiment: ATG_p53_CIS: Attagene CIS-FACTORIAL HepG2 Assay for human p53 Transcription Factor (AID 2282994); settings: HepG2 p53 cis-element reporter, Attagene mRNA; actives raise or lower the signal
Outline: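 Steps: transfect HepG2 with multiplexed cis reporter constructs; dose chemicals 24 h; extract RNA, reverse-transcribe, PCR-amplify reporter sequences; FAM-label, HpaI-digest, resolve fragments by CE. Activity fitted both directions relative to DMSO.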

[18] = target: human Peroxisome Proliferator-activated Receptor delta (PPARd), PPARD (gene 5467) (UniProt Q03181); experiment: ATG_PPARd_TRANS: Attagene TRANS-FACTORIAL HepG2 Assay for human Peroxisome Proliferator-activated Receptor delta (PPARd) (AID 2283002; active = hit-call score of the fitted dose curve at least 0.9, where 1 is the maximum)
Outline: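 Transient HepG2 transfection (multiple GAL4-UAS RTUs, chimeric receptor-Gal4); 24 h dosing; total RNA → oligo(dT) RT → PCR → 6-FAM primer extension → HpaI cut → CE. Positive direction vs DMSO.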

[19] = target: human Retinoic Acid Receptor gamma (RARg), RARG (gene 5916) (UniProt P13631); experiment: ATG_RARg_TRANS: Attagene TRANS-FACTORIAL HepG2 Assay for human Retinoic Acid Receptor gamma (RARg) (AID 2283009; active = hit-call score of the fitted dose curve at least 0.9, where 1 is the maximum)
Outline: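 Readout: reporter transcript levels via RT-PCR, 6-FAM primer-extension labelling, HpaI digestion and capillary electrophoresis. Cells: HepG2 carrying transfected RARg-GAL4 chimera plus UAS reporter set. Dosing 24 h; DMSO negative control.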

Measured: AC50

Sequence of human RAR-related Orphan Receptor beta (RORb), RORB (gene 6096) (Q92753 whole entry, looked up, the tested form may be a part): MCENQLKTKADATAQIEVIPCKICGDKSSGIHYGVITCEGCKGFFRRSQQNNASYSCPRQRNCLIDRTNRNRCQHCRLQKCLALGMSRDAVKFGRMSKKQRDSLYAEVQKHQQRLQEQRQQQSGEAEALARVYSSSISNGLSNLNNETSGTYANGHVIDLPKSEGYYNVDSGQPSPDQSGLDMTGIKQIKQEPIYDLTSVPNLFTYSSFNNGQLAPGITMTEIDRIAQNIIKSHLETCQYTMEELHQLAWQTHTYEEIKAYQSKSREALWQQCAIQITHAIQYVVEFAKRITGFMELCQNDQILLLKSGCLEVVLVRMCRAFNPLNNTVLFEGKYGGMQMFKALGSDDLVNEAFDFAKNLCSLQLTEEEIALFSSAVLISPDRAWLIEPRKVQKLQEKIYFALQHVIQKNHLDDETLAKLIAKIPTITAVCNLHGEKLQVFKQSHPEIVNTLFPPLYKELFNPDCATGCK
Sequence of Retinoic acid receptor alpha (Homo sapiens) (P10276 whole entry, looked up, the tested form may be a part): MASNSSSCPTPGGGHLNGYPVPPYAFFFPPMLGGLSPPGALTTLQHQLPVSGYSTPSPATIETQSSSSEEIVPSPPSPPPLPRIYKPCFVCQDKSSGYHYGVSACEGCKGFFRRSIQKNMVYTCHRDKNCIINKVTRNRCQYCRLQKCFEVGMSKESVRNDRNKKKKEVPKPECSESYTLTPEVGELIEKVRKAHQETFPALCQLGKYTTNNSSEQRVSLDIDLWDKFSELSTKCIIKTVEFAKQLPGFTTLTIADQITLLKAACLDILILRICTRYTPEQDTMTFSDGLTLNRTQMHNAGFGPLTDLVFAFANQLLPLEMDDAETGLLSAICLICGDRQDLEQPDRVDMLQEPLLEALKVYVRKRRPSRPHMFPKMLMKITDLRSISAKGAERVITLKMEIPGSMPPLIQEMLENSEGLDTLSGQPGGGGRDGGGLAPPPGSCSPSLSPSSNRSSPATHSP
Sequence of Myc proto-oncogene protein (Homo sapiens) (P01106 whole entry, looked up): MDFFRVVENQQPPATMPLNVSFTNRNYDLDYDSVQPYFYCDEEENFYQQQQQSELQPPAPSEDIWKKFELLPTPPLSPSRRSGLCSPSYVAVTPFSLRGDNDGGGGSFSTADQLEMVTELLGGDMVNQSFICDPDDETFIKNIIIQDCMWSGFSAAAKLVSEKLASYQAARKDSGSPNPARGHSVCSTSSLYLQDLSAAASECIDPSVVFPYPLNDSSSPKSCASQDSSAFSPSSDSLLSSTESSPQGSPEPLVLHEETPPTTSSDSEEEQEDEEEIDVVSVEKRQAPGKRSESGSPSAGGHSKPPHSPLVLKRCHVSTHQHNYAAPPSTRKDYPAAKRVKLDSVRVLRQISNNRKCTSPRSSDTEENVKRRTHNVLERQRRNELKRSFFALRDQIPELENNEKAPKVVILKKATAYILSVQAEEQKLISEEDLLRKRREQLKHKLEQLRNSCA
Sequence of human Retinoic Acid Receptor gamma (RARg), RARG (gene 5916) (P13631 whole entry, looked up, the tested form may be a part): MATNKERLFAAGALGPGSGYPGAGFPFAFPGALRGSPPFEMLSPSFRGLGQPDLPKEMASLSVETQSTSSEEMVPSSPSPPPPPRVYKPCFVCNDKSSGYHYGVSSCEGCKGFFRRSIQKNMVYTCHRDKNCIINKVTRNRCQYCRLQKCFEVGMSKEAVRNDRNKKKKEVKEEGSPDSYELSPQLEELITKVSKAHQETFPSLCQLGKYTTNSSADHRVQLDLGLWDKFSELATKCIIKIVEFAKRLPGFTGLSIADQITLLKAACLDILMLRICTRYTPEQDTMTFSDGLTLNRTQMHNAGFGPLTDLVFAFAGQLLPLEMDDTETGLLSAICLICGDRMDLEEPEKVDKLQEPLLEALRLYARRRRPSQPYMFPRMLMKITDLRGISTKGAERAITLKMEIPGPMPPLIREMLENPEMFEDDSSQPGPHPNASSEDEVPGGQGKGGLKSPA
Sequence of Nuclear receptor subfamily 1 group I member 2 (Homo sapiens) (O75469 whole entry, looked up, the tested form may be a part): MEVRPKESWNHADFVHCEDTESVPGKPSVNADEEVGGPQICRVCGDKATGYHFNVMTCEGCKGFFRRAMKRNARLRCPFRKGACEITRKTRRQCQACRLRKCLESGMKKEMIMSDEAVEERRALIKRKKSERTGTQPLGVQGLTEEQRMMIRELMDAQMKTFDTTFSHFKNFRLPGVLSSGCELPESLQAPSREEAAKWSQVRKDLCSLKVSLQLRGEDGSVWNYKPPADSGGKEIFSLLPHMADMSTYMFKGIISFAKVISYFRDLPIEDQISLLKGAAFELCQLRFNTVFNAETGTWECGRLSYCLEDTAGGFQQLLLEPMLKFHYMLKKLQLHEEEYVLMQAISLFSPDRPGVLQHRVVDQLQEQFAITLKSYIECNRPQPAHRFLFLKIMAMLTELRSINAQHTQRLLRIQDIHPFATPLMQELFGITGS
Sequence of human Retinoic Acid Receptor beta (RARb), RARB (gene 5915) (P10826 whole entry, looked up, the tested form may be a part): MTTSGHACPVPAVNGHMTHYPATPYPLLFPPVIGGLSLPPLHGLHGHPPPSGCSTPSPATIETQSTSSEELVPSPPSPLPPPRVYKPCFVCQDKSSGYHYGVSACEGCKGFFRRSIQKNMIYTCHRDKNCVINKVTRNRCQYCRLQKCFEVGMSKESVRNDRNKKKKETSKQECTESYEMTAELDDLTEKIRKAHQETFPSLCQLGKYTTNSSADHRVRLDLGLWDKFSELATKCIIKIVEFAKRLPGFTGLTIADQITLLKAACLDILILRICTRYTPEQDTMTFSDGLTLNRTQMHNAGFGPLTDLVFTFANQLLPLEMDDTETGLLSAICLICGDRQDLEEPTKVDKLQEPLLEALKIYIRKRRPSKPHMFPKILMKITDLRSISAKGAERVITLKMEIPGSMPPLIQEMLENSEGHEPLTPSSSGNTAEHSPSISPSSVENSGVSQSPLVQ
Sequence of Cellular tumor antigen p53 (Homo sapiens) (P04637 whole entry, looked up, the tested form may be a part): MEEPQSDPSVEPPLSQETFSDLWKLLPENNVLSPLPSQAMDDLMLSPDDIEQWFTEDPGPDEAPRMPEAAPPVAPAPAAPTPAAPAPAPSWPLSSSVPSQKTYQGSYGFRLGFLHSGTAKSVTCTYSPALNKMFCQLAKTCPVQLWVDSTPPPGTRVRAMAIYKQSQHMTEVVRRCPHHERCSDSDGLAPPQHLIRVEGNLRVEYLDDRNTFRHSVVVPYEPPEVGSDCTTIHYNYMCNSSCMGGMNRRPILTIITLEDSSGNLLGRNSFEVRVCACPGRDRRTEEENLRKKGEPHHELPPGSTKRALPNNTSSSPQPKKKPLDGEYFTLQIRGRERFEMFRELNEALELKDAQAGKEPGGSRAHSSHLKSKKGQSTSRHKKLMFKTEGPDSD
Sequence of human Peroxisome Proliferator-activated Receptor alpha (PPARa), PPARA (gene 5465) (Q07869 whole entry, looked up, the tested form may be a part): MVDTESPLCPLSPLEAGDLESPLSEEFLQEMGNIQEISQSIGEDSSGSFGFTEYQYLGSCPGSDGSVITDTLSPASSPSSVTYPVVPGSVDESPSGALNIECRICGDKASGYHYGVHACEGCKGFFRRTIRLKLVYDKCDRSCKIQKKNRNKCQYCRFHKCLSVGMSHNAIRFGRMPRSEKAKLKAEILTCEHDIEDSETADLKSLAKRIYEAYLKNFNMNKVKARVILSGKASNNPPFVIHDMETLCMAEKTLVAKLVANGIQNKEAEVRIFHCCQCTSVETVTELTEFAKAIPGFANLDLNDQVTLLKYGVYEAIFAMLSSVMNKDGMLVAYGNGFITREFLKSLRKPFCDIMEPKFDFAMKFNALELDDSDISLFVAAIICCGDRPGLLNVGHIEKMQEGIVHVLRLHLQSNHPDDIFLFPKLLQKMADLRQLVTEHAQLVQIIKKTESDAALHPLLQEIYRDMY
Sequence of Peroxisome proliferator-activated receptor gamma (Homo sapiens) (P37231 whole entry, looked up): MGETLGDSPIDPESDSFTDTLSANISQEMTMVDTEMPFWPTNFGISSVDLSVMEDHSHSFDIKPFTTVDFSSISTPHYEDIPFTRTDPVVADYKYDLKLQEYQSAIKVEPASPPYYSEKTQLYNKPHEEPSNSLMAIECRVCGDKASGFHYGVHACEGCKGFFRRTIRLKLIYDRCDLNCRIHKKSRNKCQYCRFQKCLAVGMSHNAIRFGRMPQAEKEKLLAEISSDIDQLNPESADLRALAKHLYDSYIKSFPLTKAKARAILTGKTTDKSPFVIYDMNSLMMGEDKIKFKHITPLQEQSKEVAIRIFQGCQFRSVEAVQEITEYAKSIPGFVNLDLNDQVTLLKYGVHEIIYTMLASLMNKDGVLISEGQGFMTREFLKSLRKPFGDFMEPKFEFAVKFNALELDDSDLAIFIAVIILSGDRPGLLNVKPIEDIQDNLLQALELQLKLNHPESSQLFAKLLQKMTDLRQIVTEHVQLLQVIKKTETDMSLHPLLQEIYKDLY
Sequence of human RAR-related Orphan Receptor gamma (RORg), RORC (gene 6097) (P51449 whole entry, looked up, the tested form may be a part): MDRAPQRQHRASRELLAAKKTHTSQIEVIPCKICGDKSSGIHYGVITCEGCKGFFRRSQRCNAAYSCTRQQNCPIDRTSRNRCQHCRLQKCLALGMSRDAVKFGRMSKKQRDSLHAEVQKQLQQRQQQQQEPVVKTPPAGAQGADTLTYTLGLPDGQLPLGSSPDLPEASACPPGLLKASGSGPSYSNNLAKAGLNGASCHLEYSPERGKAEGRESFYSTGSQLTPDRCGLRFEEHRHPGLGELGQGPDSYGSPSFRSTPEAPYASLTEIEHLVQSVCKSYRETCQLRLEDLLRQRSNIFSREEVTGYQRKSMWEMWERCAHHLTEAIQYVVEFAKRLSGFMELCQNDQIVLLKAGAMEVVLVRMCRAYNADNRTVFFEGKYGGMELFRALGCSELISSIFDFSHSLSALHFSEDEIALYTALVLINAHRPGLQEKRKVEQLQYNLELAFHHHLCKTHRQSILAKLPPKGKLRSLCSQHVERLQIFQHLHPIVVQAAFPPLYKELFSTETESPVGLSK

S=C(S)NCCNC(=S)S.[Mn+2].[S-]C([S-])=NCCN=C([S-])[S-].[Zn+2]
inactive: [1] | [2] | [3] | [4] | [5] | [6] | [7] | [8] | [9] | [10] | [11] | [12] | [13] | [14]
active: [4] 6.82 µM [middle of 6 runs] | [6] 7.78 µM and 7.28 µM and 10 µM | [12] 12 µM and 18.7 µM

CCCCCOC(=O)COc1cc(N2C(=O)C3=C(CCCC3)C2=O)c(F)cc1Cl
active: [2] 20.7 µM | [6] 26.5 µM | [10] 14.3 µM
not listed: [17] | [18] | [19]
inactive: all other assays above

Cc1nn(C)c(Oc2ccccc2)c1C=NOCc1ccc(C(=O)OC(C)(C)C)cc1
active: [2] 0.0249 µM | [5] 7.77 µM | [6] 32.5 µM | [10] 7.65 µM | [11] 1.88 µM
not listed: [3]
inactive: all other assays above

COCCO
not listed: [3] | [18]
inactive: all other assays above

CCOC(=O)C(C)Oc1ccc(Oc2cnc3cc(Cl)ccc3n2)cc1 (configuration not stated)
not listed: [15] | [16] | [17] | [18]
inactive: all other assays above

CC1(C)C(C=C(Cl)Cl)C1C(=O)OCc1cccc(Oc2ccccc2)c1 (configuration not stated)
active: [2] 6.5 µM | [10] 4.29 µM | [12] 20.2 µM
not listed: [3] | [11] | [15] | [16] | [18] | [19]
inactive: all other assays above

CCOC(=O)c1ccc(O)cc1
inactive: [1] | [2] | [17] | [4] | [5] | [6] | [7] | [8] | [18] | [9] | [15] | [16] | [10] | [12] | [19]
active: [8] 20.5 µM
